Screening results: PubChem BioAssay, Bradner/Qi Labs at DFCI
The entries come from a sample that favours hits as a whole.
CBX7 AlphaScr = blocks human CBX7 binding to H3K27me3 peptide. O95931. AlphaScreen His6-CBX7 / biotin-H3K27me3 peptide binding; stronger effect = lower value. normalised signal (fraction of DMSO) (concentration not given with the values). hit rate 1.1% among 66,000. AID 1224903; in the data active = normalised signal below about 0.5
Target sequence (O95931 whole entry, looked up): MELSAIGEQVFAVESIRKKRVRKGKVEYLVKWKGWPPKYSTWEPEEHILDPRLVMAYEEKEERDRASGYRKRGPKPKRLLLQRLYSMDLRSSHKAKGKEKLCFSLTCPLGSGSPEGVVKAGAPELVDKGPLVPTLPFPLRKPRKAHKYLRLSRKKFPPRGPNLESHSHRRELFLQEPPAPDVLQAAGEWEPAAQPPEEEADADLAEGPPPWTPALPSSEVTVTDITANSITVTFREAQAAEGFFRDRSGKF
Numbers without * were called inactive; ! = not confirmed by another sample.

SMILES | CBX7 AlphaScr
Clc1ccc(-c2noc(COc3cccc4ccccc34)n2)cc1 | 1.7
Cc1nc(-c2ccc(NC(=O)c3cccnc3)cc2)cs1 | 0.99
CCc1nnc(NC(=O)c2ccc(S(=O)(=O)N(C)C)cc2)o1 | 0.042*
COc1ccc(-c2nc(N)ncc2-c2csc(-c3ccccc3)n2)c(O)c1 | 0.84
CCOC(=O)c1cnc2ccc(OC)cc2c1Nc1ccc2c(c1)OCCO2 | 0.47*
COc1ccc(NC2c3ncccc3C(=O)N2Cc2ccc(F)cc2)cc1Cl (stereo not drawn) | 0.62
COc1ccc(Nc2c(-c3ccc(C)cc3)nc3cnccn23)cc1OC | 0.93
CCCCCCCNC(=O)CC(C(=O)N1CCc2ccccc21)n1ccnc1 (stereo not drawn) | 0.88
Cc1cccc2nc(-c3ccc(N(C)C)cc3)c(Nc3ccc4c(c3)OCO4)n12 | 0.84
COc1ccc(CNc2ncnc3c2c(-c2ccccc2)cn3-c2ccc(C)cc2)cc1 | 0.98
COc1ccc(-c2nnc(NC(=O)c3ccc(S(=O)(=O)N4CCCC(C)C4)cc3)o2)cc1 (stereo not drawn) | 0.73
CCc1ccc(-c2nc(CSCC(=O)NC3CCCCCC3)c(C)o2)cc1 | 0.4*
Cc1ccc2cc(CCNS(=O)(=O)c3ccc(Cl)cc3)c(=O)[nH]c2c1 | 0.99
Clc1ccc2nc(-c3ccccc3)c(Nc3ccc4c(c3)OCCO4)n2c1 | 1.1
CCOc1ccc(N2C(=O)CC(NCCc3ccccn3)C2=O)cc1 (stereo not drawn) | 0.86
COc1ccc(-n2c(Cc3cc(=O)[nH]c(=O)[nH]3)nnc2SCC(=O)Nc2nccs2)cc1 | 1
CCOC(=O)c1cc2c(=O)n(C)c(=O)n(C)c2nc1C | 0.91
CCOC(=O)c1[nH]cnc1C(=O)Nc1ccccn1 | 0.19*
Cc1ccc(Nc2nc(-c3sc(N)nc3C)cs2)cc1 | 0.38*
O=C(CCN1Cc2ccccc2C1)Nc1c2c(nc3c1CCC3)CCCC2 | 0.95
Cc1ccc(C)c(OCCCCCCc2c(C)n[nH]c2C)c1 | 0.92
CCOCCCNC(=O)C1CCCN(c2nc3ccc(OCC)cc3s2)C1 (stereo not drawn) | 1.1
CCCN1CCCc2cc(CN(CCCN3CCOCC3)C(=O)Nc3ccccc3)ccc21 | 0.8
COc1ccccc1-c1cc(C(=O)NCC(C)C)no1 | 0.97
COc1ccc(NC2c3ccccc3C(=O)N2c2ccc(C)cn2)cc1OC (stereo not drawn) | 0.94
SMILES | CBX7 AlphaScr
Cc1ccc2nc3c(c(N)c2c1)CCN3c1ccccc1 | 1.1
CN(CC(=O)Nc1c2c(nc3c1CCC3)CCCC2)Cc1ccccc1 | 0.24*
Cc1cccc(NC(=O)C(=O)NCCCn2ccnc2)c1 | 0.42*
Cc1c(NC(=O)c2ncn[nH]2)cccc1-c1nc2ccccc2s1 | 0.18*
CCCN(CCC)CCNC(=O)C1CCN(c2nc3ccc(OC)cc3s2)CC1 | 1.4
O=C(Nc1nnc(C2CC2)o1)c1ccc(S(=O)(=O)N2CCCCC2)cc1 | 0.012*
O=C(Nc1ccc2c(c1)OCCO2)C(c1ccccc1)N1CCCC1 (stereo not drawn) | 0.92
O=C(Nc1nc(-c2ccccn2)cs1)c1ccc(S(=O)(=O)N2CCOCC2)cc1 | 0*
O=C(COc1ccc(Cl)cc1)Nc1ccc(-c2nc3ncccc3o2)cc1 | 1
Cc1ccc(-c2csc(NC(=O)c3ccc(S(=O)(=O)N(C)c4ccccc4)cc3)n2)cc1 | 1
Cc1cccc(N2CCN(C(=O)c3cc(-c4ccncc4)nc4ccccc34)CC2C)c1 (stereo not drawn) | 0.41*
CCOC(=O)c1sc2ncn(Cc3c(F)cccc3F)c(=O)c2c1C | 0.89
C=CCNc1ncnc2sc3c(c12)CCCC3 | 0.85
COc1ccc(CNc2sc3c(c2C(=O)Nc2ccc(OC)cc2OC)CCC3)cc1 | 0.83
Cc1ccc(Nc2c(-c3cccnc3)nc3ccc(C)cn23)cc1 | 0.94
CCc1nnc(NC(=O)c2ccc(S(=O)(=O)N3CC(C)OC(C)C3)cc2)o1 (stereo not drawn) | 0.67
CCOC(=O)C1CCN(C(=O)Cn2nc(Cc3ccncc3)c3ccccc3c2=O)CC1 | 0.99
COc1ccc(-c2nnc(NC(=O)c3ccc(S(=O)(=O)N(C)c4ccccc4)cc3)o2)cc1 | 0.94
CCCNC(=O)c1ccc2c(c1)N(Cc1ccccc1F)C(=O)c1ccccc1S2(=O)=O | 0.98
Cc1ccc2nc(-c3ccccn3)c(Nc3ccc(C(C)C)cc3)n2c1 | 0.62
CC(=O)N1CCc2cc(S(=O)(=O)NCCC(=O)N3c4ccccc4CC3C)ccc21 (stereo not drawn) | 1
COc1ccc(N2CCN(C3CC(=O)N(c4cccc(Cl)c4)C3=O)CC2)cc1 (stereo not drawn) | 1.1
COc1ccc(C)cc1S(=O)(=O)NCCc1c(C)[nH]c2ccccc12 | 0.87
Cc1ccccc1Nc1nc(-c2c(C)nc3sccn23)cs1 | 0.4*!
CC(NS(=O)(=O)c1cccc2cccnc12)c1ccccc1 (stereo not drawn) | 1
SMILES | CBX7 AlphaScr
CCc1ccc(NC(=O)N(CCC(C)C)C2CCN(C(C)C)CC2)cc1 | 1.1
COc1cc(OC)cc(-c2cc3nc(C)c(CCC(=O)Nc4ccc(F)cc4)c(C)n3n2)c1 | 1.2
COc1ccc(OC)c(NC(=O)c2c(NCc3cccnc3)sc3c2CCCC3)c1 | 0.6
CCn1cnc2cc(NCc3ccc(OC)cc3OC)ccc21 | 0.93
Brc1ccc(OCc2ccccc2)c2ncccc12 | 1
CCOc1ccc(C(=O)c2cn(Cc3ccccc3)c3ccc(OC)cc3c2=O)cc1 | 0.58
CCOC(=O)c1ccc(NC2c3ncccc3C(=O)N2Cc2ccc(F)cc2)cc1 (stereo not drawn) | 0.45*
CCCCn1c(C2CC(=O)N(c3ccccc3F)C2)nc2ccccc21 (stereo not drawn) | 1.1
O=C(Nc1ccc2oc(-c3ccccc3Cl)nc2c1)c1ncn[nH]1 | 0.043*
CN(Cc1ccccc1)S(=O)(=O)c1ccc(C(=O)Nc2ccc(-c3nc4ccccc4[nH]3)cc2)cc1 | 1
Cc1cccc(N2C(=O)CC(N3CCN(c4ccc5c(c4)OCO5)CC3)C2=O)c1 (stereo not drawn) | 0.91
Fc1ccc(-c2nnc3ccc4ccccc4n23)cc1 | 0.87
Cc1cc(C)n(-c2nc3ccccc3nc2Nc2ccc(N(C)C)cc2)n1 | 0.22*
O=C(CSc1nnnn1C1CCCCC1)NCc1ccc(C(=O)O)cc1 | 1.1
COc1ccccc1-c1cc2nc(C)c(CCC(=O)NCc3ccc(Cl)cc3)c(C)n2n1 | 1.1
CCOC(=O)C(C)NC(=O)c1cc2c(s1)-c1ccccc1OC2 (stereo not drawn) | 1.4
Cc1ccc(-n2nc3c(c2NC(=O)C(C)Oc2ccccc2)CSC3)cc1 (stereo not drawn) | 1
CCc1ccc2oc(-c3cccc(NC(=O)c4ccc(F)cc4)c3)nc2c1 | 1
CCCCN(C)S(=O)(=O)c1ccc(C(=O)Nc2nnc(-c3ccc(OC)cc3OC)o2)cc1 | 0.97
Cc1cccc(-n2c(-c3ccccc3F)nc3c(cnn3-c3ccccc3)c2=O)c1 | 0.49*
COc1ccccc1C(=O)NCCc1c(C)[nH]c2ccc(OC(F)(F)F)cc12 | 0.64
CC1CCCC(C)N1CCCNC(=O)C1c2ccccc2C(=O)N1Cc1ccc(F)cc1Cl (stereo not drawn) | 0.86
Cc1ccc2nc(-c3ccncc3)c(Nc3ccc4c(c3)OCO4)n2c1 | 0.86
CCCn1cc(C2CC(=O)N(c3ccc(C)cc3)C2=O)c2ccccc21 (stereo not drawn) | 1
Oc1ccc(Nc2nc(-c3ccccc3Cl)nc3ccccc23)cc1 | 0.8
O=C(Nc1nc(-c2ccncc2)cs1)c1ccc(S(=O)(=O)N2CCCCC2)cc1 | 1
Cc1ccc2cc(CCNC(=O)CCc3ccccc3)c(=O)[nH]c2c1 | 1.1
CCOc1ccc2nc(N3CCCC(C(=O)NCCCN4CCN(CC)CC4)C3)sc2c1 (stereo not drawn) | 0.44*
COC(=O)c1c[nH]n2c(NC3CCCCC3)c(-c3ccc(Cl)cc3)nc12 | 0.71
